Laboratory results published in PubChem BioAssay AID1159580 (chemical genetic matrix, 2015).
In all, about 5,500 compounds went through this assay and about 2,000 (36%) were called active. Another 18% or so got no clear call; they are omitted. Rule as the data show it: active = normalized growth mostly below about 0.91 (no sharp cut-off); inconclusive = no clear call, values can overlap the other calls; inactive = mostly above about 0.92. This is one part of the list.

Test: chemical genetic growth profiling, strain panel (AID 1159580);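 also: tested at 20 µM; growth read once vehicle control cultures reached saturation at 30 °C; 1 = growth at the plate median or of vehicle wells; lower values mean less growth of the strain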
Details: growth OD

Measured: normalized growth

O=C(c1ccccc1)c1ccc2n1CCC2C(=O)O (stereo not drawn)
inactive: S. cerevisiae deletion strains, locus YKL009W, strain mrt4, active compounds read low 0.962 | S. cerevisiae deletion strains, locus YKL068W, active compounds read low 0.979 | S. cerevisiae deletion strains, locus YKL085W, strain MDH1 (second series), active compounds read low 0.99 | S. cerevisiae deletion strains, locus YKL085W, strain MDH1, active compounds read low 0.99 | S. cerevisiae deletion strains, locus YKL160W, strain elf1, active compounds read low 1.03 | S. cerevisiae deletion strains, locus YKL190W, strain CNB1, active compounds read low 0.999 | S. cerevisiae deletion strains, locus YKR001C, strain vps1, active compounds read low 0.98 | S. cerevisiae deletion strains, locus YKR026C, strain gcn3, active compounds read low 1 | S. cerevisiae deletion strains, locus YKR091W, strain srl3, active compounds read low 0.961 | S. cerevisiae deletion strains, locus YLL001W, strain dnm1, active compounds read low 1.01 | S. cerevisiae deletion strains, locus YLL026W, active compounds read low 0.999 | S. cerevisiae deletion strains, locus YLL041C, strain sdh2, active compounds read low 0.995 | S. cerevisiae deletion strains, locus YLR027C, strain aat2, active compounds read low 0.99 | S. cerevisiae deletion strains, locus YLR039C, strain RIC1, active compounds read low 1 | S. cerevisiae deletion strains, locus YLR058C, strain SHM2, active compounds read low 1 | S. cerevisiae deletion strains, locus YLR102C, strain apc9, active compounds read low 0.974 | S. cerevisiae deletion strains, locus YLR113W, strain HOG1, active compounds read low 1.01 | S. cerevisiae deletion strains, locus YLR221C, strain rsa3, active compounds read low 1.01 | S. cerevisiae deletion strains, locus YLR258W, strain gsy2, active compounds read low 0.985 | S. cerevisiae deletion strains, locus YLR262C, strain YPT6 (second series), active compounds read low 0.996 | S. cerevisiae deletion strains, locus YLR262C, strain YPT6, active compounds read low 0.965 | S. cerevisiae deletion strains, locus YLR268W, strain sec22, active compounds read low 0.97 | S. cerevisiae deletion strains, locus YLR320W, strain mms22, active compounds read low 0.966 | S. cerevisiae deletion strains, locus YLR330W, strain CHS5, active compounds read low 0.989 | S. cerevisiae deletion strains, locus YLR342W, strain FKS1 (second series), active compounds read low 0.998 | S. cerevisiae deletion strains, locus YLR342W, strain FKS1, active compounds read low 1 | S. cerevisiae deletion strains, locus YLR357W, strain rsc2, active compounds read low 1.02 | S. cerevisiae deletion strains, locus YLR370C, strain arc18, active compounds read low 1.01 | S. cerevisiae deletion strains, locus YLR371W, strain rom2, active compounds read low 0.962 | S. cerevisiae deletion strains, locus YLR384C, strain iki3, active compounds read low 0.998 | S. cerevisiae deletion strains, locus YLR418C, strain cdc73, active compounds read low 0.987 | S. cerevisiae deletion strains, locus YML016C, strain PPZ1, active compounds read low 0.998 | S. cerevisiae deletion strains, locus YML032C, strain rad52, active compounds read low 0.991 | S. cerevisiae deletion strains, locus YML120C, strain ndi1, active compounds read low 1.01 | S. cerevisiae deletion strains, locus YML124C, strain tub3, active compounds read low 0.982 | S. cerevisiae deletion strains, locus YMR058W, strain fet3, active compounds read low 0.978 | S. cerevisiae deletion strains, locus YMR078C, strain ctf18, active compounds read low 0.968 | S. cerevisiae deletion strains, locus YMR125W, strain sto1, active compounds read low 1.01 | S. cerevisiae deletion strains, locus YMR129W, active compounds read low 0.995 | S. cerevisiae deletion strains, locus YMR205C, strain PFK2, active compounds read low 1.01 | S. cerevisiae deletion strains, locus YMR223W, strain ubp8, active compounds read low 0.972 | S. cerevisiae deletion strains, locus YMR231W, strain pep5, active compounds read low 1 | S. cerevisiae deletion strains, locus YMR307W, strain GAS1, active compounds read low 0.985 | S. cerevisiae deletion strains, locus YNL067W, strain RPL9B, active compounds read low 1.02 | S. cerevisiae deletion strains, locus YNL071W, strain lat1, active compounds read low 0.977 | S. cerevisiae deletion strains, locus YNL128W, strain TEP1, active compounds read low 0.996 | S. cerevisiae deletion strains, locus YNL153C, strain GIM3, active compounds read low 0.998 | S. cerevisiae deletion strains, locus YNL175C, strain NOP13, active compounds read low 1 | S. cerevisiae deletion strains, locus YNL183C, strain NPR1, active compounds read low 0.973 | S. cerevisiae deletion strains, locus YNL197C, strain WHI3, active compounds read low 1.01 | S. cerevisiae deletion strains, locus YNL209W, strain ssb2, active compounds read low 0.985 | S. cerevisiae deletion strains, locus YNL224C, strain SQS1, active compounds read low 1.01 | S. cerevisiae deletion strains, locus YNL233W, strain BNI4, active compounds read low 1.03 | S. cerevisiae deletion strains, locus YNL248C, strain rpa49, active compounds read low 0.968 | S. cerevisiae deletion strains, locus YNL250W, strain rad50, active compounds read low 0.986 | S. cerevisiae deletion strains, locus YNL271C, strain bni1, active compounds read low 0.96 | S. cerevisiae deletion strains, locus YNL298W, strain CLA4, active compounds read low 0.969 | S. cerevisiae deletion strains, locus YNL307C, strain MCK1, active compounds read low 0.976 | S. cerevisiae deletion strains, locus YNL322C, strain KRE1 (second series), active compounds read low 0.982 | S. cerevisiae deletion strains, locus YNL322C, strain KRE1, active compounds read low 1.01 | S. cerevisiae deletion strains, locus YNR049C, strain mso1, active compounds read low 0.983 | S. cerevisiae deletion strains, locus YNR052C, strain pop2, active compounds read low 0.97 | S. cerevisiae deletion strains, locus YOL006C, strain TOP1, active compounds read low 1.05 | S. cerevisiae deletion strains, locus YOL012C, strain htz1 0.945 | S. cerevisiae deletion strains, locus YOL147C, strain pex11, active compounds read low 0.982 | S. cerevisiae deletion strains, locus YOR001W, strain rrp6, active compounds read low 1.01 | S. cerevisiae deletion strains, locus YOR061W, strain CKA2, active compounds read low 0.997 | S. cerevisiae deletion strains, locus YOR069W, strain VPS5, active compounds read low 0.994 | S. cerevisiae deletion strains, locus YOR070C, strain gyp1, active compounds read low 1 | S. cerevisiae deletion strains, locus YOR080W, strain dia2, active compounds read low 1.01 | S. cerevisiae deletion strains, locus YOR083W, strain WHI5 (second series), active compounds read low 1.03 | S. cerevisiae deletion strains, locus YOR083W, strain WHI5, active compounds read low 1.04 | S. cerevisiae deletion strains, locus YOR106W, strain vam3, active compounds read low 1.03 | S. cerevisiae deletion strains, locus YOR136W, strain idh2, active compounds read low 0.971 | S. cerevisiae deletion strains, locus YOR144C, strain elg1, active compounds read low 0.982 | S. cerevisiae deletion strains, locus YOR184W, strain ser1, active compounds read low 0.964 | S. cerevisiae deletion strains, locus YOR231W, strain MKK1, active compounds read low 1.02 | S. cerevisiae deletion strains, locus YOR265W, strain rbl2, active compounds read low 1 | S. cerevisiae deletion strains, locus YOR270C, strain vph1, active compounds read low 0.972 | S. cerevisiae deletion strains, locus YOR290C, strain snf2, active compounds read low 0.962 | S. cerevisiae deletion strains, locus YOR316C, strain cot1, active compounds read low 0.956 | S. cerevisiae deletion strains, locus YPL051W, strain arl3, active compounds read low 1.04 | S. cerevisiae deletion strains, locus YPL055C, strain LGE1, active compounds read low 1.02 | S. cerevisiae deletion strains, locus YPL078C, strain atp4, active compounds read low 1.01 | S. cerevisiae deletion strains, locus YPL106C, strain sse1, active compounds read low 0.978 | S. cerevisiae deletion strains, locus YPL240C, strain hsp82, active compounds read low 1 | S. cerevisiae deletion strains, locus YPL256C, strain CLN2, active compounds read low 1.01 | S. cerevisiae deletion strains, locus YPR119W, strain clb2, active compounds read low 0.961 | S. cerevisiae deletion strains, locus YPR141C, strain kar3, active compounds read low 0.977 | S. cerevisiae deletion strains, locus YPR163C, strain tif3, active compounds read low 0.978 | S. cerevisiae deletion strains, locus YPR167C, strain met16, active compounds read low 0.976 | S. cerevisiae deletion strains, strain wtn01, active compounds read low 0.985 | S. cerevisiae strains, strain wild type, active compounds read low 1
